# Screening results: PubChem BioAssay, Broad Institute
# Only a sample is shown.
# aSyn UTR act = Activators via SNCA 5'UTR binding, MLPCN; AID 1814; hit rate 7.1% among 300,000; activity score, % (tested at 7.5 µM), hits read low; alpha-synuclein 5'UTR reporter, activators screen; in the data active = activity score below about -60%
# * marks the source's active call; other numbers are inactive results.
SMILES,aSyn UTR act
Cn1ccnc1SCC(=O)N1CCc2ccccc21,-69*
CNc1nnc(CSc2nc3ccccc3s2)s1,-88*
O=C(Nc1ccc2c(c1)OCO2)N1CCN(S(=O)(=O)c2ccc(Cl)cc2)CC1,-68*
CCOc1ccccc1-n1c(SCC(=O)Nc2ccc(CC)cc2)nc2n[nH]c(C)c2c1=N,84
CC(C)CC(=O)NC(=S)Nc1sc2c(c1C(N)=O)CCC2,-100*
N/C(=N\OC(=O)c1cccc(F)c1)c1ccccc1,-331*
CCOc1ccc(OCc2ccc(C(=O)N3CCOCC3)cc2)cc1,-91*
CCC(C)(C)NC(=S)Nc1ccc(-c2nc3ccc(C)cc3s2)cc1,-79*
CC(C)(C)C1CCC(OC(=O)c2cncc(Br)c2)CC1 (centres undefined),-123*
O=C(Nc1ccc(N2CCOCC2)cc1)Nc1ccc2nc(-c3ccco3)c(-c3ccco3)nc2c1,112
CCc1ccn2cc(-c3ccc4c(c3)OCO4)nc2c1,107
CCSc1nnc(NC(=O)COc2ccccc2[N+](=O)[O-])s1,-114*
CC(=O)c1ccc(NC(=O)c2cccc(S(=O)(=O)N3CCN(C)CC3)c2)cc1,-112*
COC(=O)Cc1csc(Nc2ccccc2Cl)n1,-86*
O=C(N/N=C\C=C\c1ccc([N+](=O)[O-])o1)c1cccs1,-63*
COc1ccc2nc(SCC(=O)N3CCCCC3)c(C#N)cc2c1,-107*
S=C(c1ccc(-c2ccc(Br)cc2)o1)N1CCCCC1,-201*
Cc1cc(N2CCOCC2)ccc1/C=C\[N+](=O)[O-],-101*
COc1cccc2cc(C(=O)NCCc3ccccc3)oc12,-84*
COc1ccc(-c2ccc(SCC(=O)NCc3ccco3)nn2)cc1,-78*
CC(C)Oc1ccc(C(=O)Nc2ccc([N+](=O)[O-])cc2)cc1,-211*
O=C(O)c1ccc(N/N=C/c2ccc(C(F)(F)F)cc2)cc1,61
CC(C)(C)OC(=O)N/N=C\C=C\c1ccc2c(c1)OCO2,-197*
O=C(Nc1ccccn1)c1ccc(C(=O)Nc2ccccn2)cc1,-104*
Cc1nc(Nc2ccccc2)sc1C(=O)c1ccc(F)cc1,-94*
SMILES,aSyn UTR act
CC1CCCCC1NC(=O)Cn1nnc2ccccc2c1=O (centres undefined),61
O=C(Nc1ccn(Cc2ccccc2F)n1)c1ccc(COc2ccc(Br)cc2)cc1,-68*
[O-][n+]1onc2c1CCc1c-2nn(-c2ccccc2Cl)[n+]1[O-],-155*
O=c1oc(-c2ccccc2)nc2sc3c(c12)CCCC3,-103*
COc1ccccc1OCCNC(=O)c1ccc2c(c1)OCCO2,-68*
COc1cccc2sc3ccc(C#CC4(O)CCCCC4)cc3c(=O)c12,-191*
Nc1c(Cl)ncnc1N/N=C/c1ccnc2ccccc12,-68*
CC(=O)Nc1ccc(NC(=O)/C(Cl)=C/c2ccccc2)cc1,-117*
O=C(CSc1nnc(-c2cccc(Cl)c2)o1)Nc1ccc2c(c1)OCCO2,-180*
Cc1cccnc1NC(=S)Nc1ccc(Br)cc1Cl,-174*
Cc1ccc(/C=N/Nc2ccc(F)cc2F)s1,-180*
Cc1nn(-c2cccc(C(F)(F)F)c2)c(Cl)c1/C=N/Nc1cccc(C(=O)O)c1,-108*
CCCCNC(=O)Nc1ccc(C2SCCS2)cc1,-91*
O=C(Nc1ncccc1O)c1ccc2c(c1)OCCO2,-222*
Cc1cc(C)c2c(CN3CCC(C)CC3)cc(=O)oc2c1,-157*
CC1(C)CN(c2ccc(N3CC(C)(C)C3=O)cc2)C1=O,-70*
CCOc1cccc(C(=O)NC(=S)Nc2ccc(N3CCN(CC)CC3)cc2)c1,-80*
CCCn1cnc2cc(NCc3cccs3)ccc21,-161*
O=C(N=C1SCC(=O)N1c1ccccc1Cl)c1ccccc1,-210*
CSc1ccccc1C(=O)Nc1ccc2c(c1)OCCO2,-65*
Nc1ccccc1-c1nnc(-c2ccc(-c3ccccc3)cc2)o1,-192*
Cc1ccc(/C(N)=N/OC(=O)c2ccc(F)cc2)cc1,-194*
COc1ccc(Nc2nc(C)c3ccccc3n2)cc1,-111*
Cn1c(NCc2ccccc2Cl)nc2ccccc21,-164*
Cc1ccc(C(=O)NCCCc2ccccc2)c(Cl)c1,-100*
SMILES,aSyn UTR act
C=CCn1c(C)nc2c(sc3nc4c(cc32)COC(C)(C)C4)c1=O,-130*
O=C(Nc1ccccc1Cl)c1cc2ccccc2o/c1=N\O,-121*
S=c1[nH]c(-c2ccccc2)cn1/N=C/c1ccccc1Br,-83*
O=C(NC(=S)N1CCCCC1)c1csc([N+](=O)[O-])c1,-87*
O=C(NCCc1cnn(-c2ccccc2)c1)c1cc(COc2c(F)cccc2F)on1,-80*
c1ccc(CN2CCC(Nc3nc(-c4cccs4)nc4ccccc34)CC2)cc1,62
Fc1cccc2sc(Nc3nc4c(F)cccc4s3)nc12,-210*
O=C(CSc1nnc(SCc2ccc(Cl)cc2)s1)N/N=C/c1c(Cl)cccc1Cl,-69*
Cc1ccc(OCC(=O)Nc2ccc(F)cc2)cc1,-96*
CC(=O)Nc1ccc(S(=O)(=O)N2CCN=C2SCc2ccc(C)cc2)cc1,-72*
